# Compound activity deposited in PubChem BioAssay by National Center for Advancing Translational Sciences (NCATS).
# Rows were chosen to be rich in hits. Some 6% of all compounds tested hit in one or more screens of this group.
# VDR inh: inhibitors of human vitamin D receptor; VDR-SRC2-3 peptide fluorescence polarization, 2 h; Potency, µM, inactives show max response, negative = inhibition, actives largely listed as inhibitors; hit rate 0.93% among 400,000; AID 504847; note: % is set by controls: 0 for no effect and ±100 for the full control effect
# Target sequence (P11473 whole entry, looked up): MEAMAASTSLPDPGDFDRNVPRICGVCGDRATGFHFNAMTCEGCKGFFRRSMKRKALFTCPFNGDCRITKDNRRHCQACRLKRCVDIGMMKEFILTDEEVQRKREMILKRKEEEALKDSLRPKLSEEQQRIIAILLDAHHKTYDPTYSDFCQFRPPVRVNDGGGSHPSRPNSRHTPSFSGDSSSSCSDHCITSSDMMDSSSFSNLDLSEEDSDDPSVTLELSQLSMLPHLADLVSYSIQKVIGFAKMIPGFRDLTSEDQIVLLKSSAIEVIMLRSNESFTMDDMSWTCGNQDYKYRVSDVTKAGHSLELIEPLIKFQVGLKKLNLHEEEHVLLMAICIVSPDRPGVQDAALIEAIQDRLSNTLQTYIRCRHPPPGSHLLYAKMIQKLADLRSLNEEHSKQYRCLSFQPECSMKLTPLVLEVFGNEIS
#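 Compounds are added to VDR with labelled SRC2-3 coactivator peptide and held 2 h at room temperature. Inhibition of the VDR–peptide interaction is then read as a change in fluorescence polarization.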
# Tau fibril ThT: tau fibrillization inhibition (ThT binding); P10636; AID 1460; hit rate 2.1% among 270,000; Potency, µM (highest dose often 57.4 µM), for the others: at the top dose activity, negative = inhibition, most hits filed as inhibitors; recombinant tau K18 P301L, heparin-induced fibrillization, ThT fluorescence; note: % is set by controls: 0 for no effect and ±100 for the full control effect; nearly all actives have a fitted effect of over 55% in size
# Target sequence (P10636 561-689 P618L limits assumed): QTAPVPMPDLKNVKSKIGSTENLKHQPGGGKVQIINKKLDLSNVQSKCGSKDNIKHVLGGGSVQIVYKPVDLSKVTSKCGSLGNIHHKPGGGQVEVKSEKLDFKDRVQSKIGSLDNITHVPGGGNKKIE
#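 ThT emission at 510 nm, taken 1 hr after adding 30 uM dye, quantifies aggregates formed when 20 uM heparin acts on human tau K18 P301L for 6 hr at 37 C.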
# Tau FP inhib: tau fibrillization inhibition (FP). Potency, µM (titrated, usually from 57.7 µM), for the others: at the top dose activity, negative = inhibition, actives largely listed as inhibitors. K18 P301L tau heparin fibrillization, Alexa594 FP, 6 h. P10636. hit rate 0.39% among 280,000; note: % is set by controls: 0 for no effect and ±100 for the full control effect; nearly all actives have a fitted effect of over 55% in size
#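 Recombinant K18 P301L […], labeled with Alexa 594 at 0.24 uM over 15 uM unlabeled; heparin inducer 20 uM final; 37 C, 6 hr; FP endpoint.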
# Tau fluor cs: counter-screen for tau fibril formation inhibitors; tau K18 P301L Alexa594 fluorescence, heparin fibrillization; Potency, µM (highest dose often 57.7 µM), for the others: top-dose activity change, negative = decrease; hit rate 0.93% among 280,000; AID 1463; note: % is set by controls: 0 for no effect and ±100 for the full control effect; nearly all actives have a fitted effect of over 55% in size
#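 Human tau K18 P301L (15 uM unlabeled, 0.24 uM Alexa 594-labeled) in 100 mM sodium acetate pH 7 with 20 uM heparin, 6 hr at 37 C. ThT 30 uM added, 1 hr ambient; Alexa 594 FP and total fluorescence read at 555/632 nm.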
# Sfp inh: Sfp phosphopantetheinyl transferase inhibition; Q9F4F7; Biochemical Sfp PPTase activity, qHTS; Potency, µM, for inactives: largest response in the series, negative = inhibition, most hits filed as inhibitors; hit rate 3.5% among 310,000; AID 1490;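 note: the enzyme is Sfp with the accession as filed and its product quenches rhodamine fluorescence; 0% = enzyme reaction without inhibitor and -100% = no enzyme wells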
#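 After 15 min at room temperature with compound, 15 nM Sfp received 5 uM rhodamine-CoA plus 12.5 uM BHQ-2-ybbR (50 mM Hepes pH 7.6, 10 mM MgCl2). Rate came from the fluorescence difference over 30 min, ex 525/em 598 nm.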
# PLK1 PBD inh: PLK1 (human) polo-box domain binding inhibition. P53350. Plk1 PBD binding of FITC phosphopeptide, fluorescence polarization. Potency, µM, for inactives: max response, negative = inhibition, usual class: inhibitors. hit rate 2.8% among 360,000. AID 720504; note: series mostly up to about 57 µM; % is set by controls: 0 for no effect and ±100 for the full control effect; nearly all actives have a fitted effect of over 65% in size
# VDR confirm: confirmation of human vitamin D receptor inhibitors; hit rate 89% among 840; AID 602199; Potency, µM, actives largely listed as inhibitors; VDR-coactivator inhibition assay, qHTS confirmation; shares compounds with VDR inh
# VDR FP fluor: VDR (human) coactivator binding inhibition, fluorescein polarization; shares compounds with VDR inh; VDR-coactivator binding, fluorescein fluorescence polarization; Potency, µM (doses to about 57.1 µM), for inactives: at the highest dose activity change, negative = inhibition, actives largely listed as inhibitors; hit rate 48% among 840; AID 602200
# VDR bla: confirmation of human vitamin D receptor inhibitors in reporter cells. Potency, µM (titrated, usually from 46.1 µM), inactives show top-dose activity change, negative = inhibition, actives largely listed as inhibitors. hit rate 23% among 840. AID 602202. VDR beta-lactamase reporter cells, FRET ratio; cells co-treated with VDR agonist LG190178. shares compounds with VDR inh; note: % is set by controls: 0 for no effect and ±100 for the full control effect
# VDR cytotox: counter-screen for vitamin D receptor inhibitors: cytotoxicity; cytotoxicity counter-screen, cell viability, qHTS; hit rate 18% among 840; Potency, µM (doses to about 48.3 µM), inactives show at the top dose activity change, negative = cytotoxicity, actives largely listed as cytotoxic; shares compounds with VDR inh;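 note: plate controls were DMSO for no effect and high-concentration cycloheximide for full effect; nearly all actives have a fitted effect of over 75% in size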
# An asterisk follows results filed as active; ? = inconclusive; . = not tested or not shown. Calls come from the whole dose curve; as a rule, active = well fitted curve in the direction sought with a large enough effect; inconclusive = small, poorly fitted or top-dose-only effect, or another doubt; inactive = no such curve, though single readings can be large; an effect the other way counts as inactive or inconclusive. Potency is the fitted concentration of half-maximal effect.
SMILES,VDR inh,Tau fibril ThT,Tau FP inhib,Tau fluor cs,Sfp inh,PLK1 PBD inh,VDR confirm,VDR FP fluor,VDR bla,VDR cytotox
COc1ccc2nc(NC(=O)c3nc(SCc4ccccc4F)ncc3Cl)sc2c1,6%,1%,4%,-13%,.,.,.,.,.,.
Cc1ccc(-c2nc3ncccc3o2)cc1NC(=O)COc1ccc(C(C)C)cc1,-9%,?,-12%,-23%,.,.,.,.,.,.
C#CCOc1ccc(/C=C2/C(=O)ON=C2C)cc1Br,40µM*,.,.,.,56µM*,1.7µM*,11*,?,?,-15%
Cc1ccccc1OCCCN1C(=O)C(=O)c2cccc(C)c21,32µM*,22µM*,-15%,-21%,-25%,?,?,11µM*,2%,20%
Cc1ccc(S(=O)(=O)Nc2ccc(O)c3ccccc23)c(C)c1,28µM*,.,.,.,56µM*,4.2µM*,11*,10µM*,9%,?
COc1cccc(C(=O)/C=C/c2ccc(OCC#N)c(OC)c2)c1,50µM*,-1%,-3%,-8%,-10%,-1%,27*,14µM*,?,?
Cc1ccc(NC(=O)c2nc(S(=O)(=O)Cc3ccccc3)ncc2Cl)cc1,25µM*,.,.,.,?,?,19*,?,?,?
O=C(/C=C/c1cc(Br)ccc1O)c1ccco1,25µM*,?,?,-6%,?,27µM*,27*,?,?,?
COc1cc2c(cc1OC)C(COc1ccc3c(C)cc(=O)oc3c1)N(C(=O)c1ccccc1F)CC2 (stereo not given),-3%,-5%,2%,-5%,.,.,.,.,.,.
COc1ccc(S(=O)(=O)Nc2cc(S(=O)(=O)c3ccccc3)c(O)c(C)c2C)cc1,3%,14%,-9%,3%,.,.,.,.,.,.
COCCNC(=O)c1ccc(-c2nc(CS(=O)(=O)c3ccccc3)c(C)o2)cc1,15%,10%,0%,7%,.,.,.,.,.,.
O=c1nc(/C=C/c2cc([N+](=O)[O-])ccc2Cl)cc(C(F)(F)F)[nH]1,?,?,-2%,?,-6%,-27%,3.2*,3.2µM*,?,-6%
CC(C)(C)N1C(=O)c2ccccc2NC(=O)N1Cc1ccccc1,-5%,-14%,-8%,-13%,12%,-1%,.,.,.,.
CC(C)CC(=O)/C(=C\c1ccc(Cl)cc1Cl)n1cncn1,4µM*,?,1%,7%,32µM*,?,3.8*,?,16µM*,15µM*
CCOC(=O)CSC1=NC(=O)/C(=C\c2ccc(OC(C)=O)cc2)S1,20µM*,?,-20%,-22%,?,2.1µM*,13*,?,?,?
Cc1cccc(/C=C/C(=O)c2cc(Br)ccc(=O)c2O)c1,16µM*,14µM*,?,?,14µM*,21µM*,3.8*,58%,?,?
O=S(=O)(NCCc1ccccc1)c1cccc(S(=O)(=O)N2CCOCC2)c1,10%,13%,3%,4%,19%,1%,.,.,.,.
Cc1cc(C(C2C(=O)CC(C)(C)CC2=O)C2C(=O)CC(C)(C)CC2=O)cc(C)c1OC(F)F,10µM*,.,.,.,-10%,5.3µM*,24*,?,30%,22%
CCc1cccc(C)c1NC(=O)Cn1ccn(-c2cccc(OC)c2)c(=O)c1=O,11%,?,-1%,-11%,.,.,.,.,.,.
O=C(O)CCN1c2ccccc2Sc2ccccc21,-16%,-11%,-3%,-13%,17%,0%,.,.,.,.
CCOC(=O)C1CCN(S(=O)(=O)c2ccc3c(c2)NC(=O)C(C)S3)CC1 (stereo not given),25%,.,.,.,9%,-9%,.,.,.,.
COc1cc(NC(=O)C(CCSC)NS(=O)(=O)c2ccc3c(c2)oc(=O)n3C)cc(OC)c1 (stereo not given),-1%,3%,-12%,1%,.,.,.,.,.,.
O=C(CCS(=O)(=O)c1nc(-c2ccc3c(c2)OCO3)cc(C(F)(F)F)n1)Nc1ccc(Br)cc1,13µM*,-5%,1%,-14%,.,.,3.2*,3.5µM*,23µM*,?
CC(C)Cc1nc2sc3c(SCC(N)=O)ncnc3c2c2c1CCC2,-24%,-17%,-4%,-14%,9%,-15%,.,.,.,.
CCOC(=O)N1CCN(CCC(=O)c2ccc(Cl)cc2)CC1,35µM*,7%,?,11%,50µM*,12µM*,12*,11µM*,?,?
SMILES,VDR inh,Tau fibril ThT,Tau FP inhib,Tau fluor cs,Sfp inh,PLK1 PBD inh,VDR confirm,VDR FP fluor,VDR bla,VDR cytotox
CS(=O)(=O)c1ccc(C(=O)OCc2nnc(-c3ccc(Cl)cc3)o2)cc1[N+](=O)[O-],25µM*,?,7%,?,-3%,-25%,5.6*,2.2µM*,15µM*,?
CCc1ccc(CN2CCC(N3CCC(C(=O)N4CCCC4)CC3)CC2)o1,3%,.,.,.,10%,-6%,.,.,.,.
C=CCn1cccc(/C=C/C(=O)c2ccc(C(C)(C)C)cc2)c1=S,?,20µM*,16%,-11%,-21%,-10%,7.1*,7.1µM*,?,?
CC1=C(C(=O)Nc2ccccc2Cl)C(c2cccc(O)c2)n2ncnc2N1 (stereo not given),-4%,2%,1%,1%,.,.,.,.,.,.
CCOc1ccc(/C=C/C(=O)c2cc(Br)ccc(=O)c2O)cc1,50µM*,4.5µM*,?,?,20µM*,?,13*,12%,10%,12%
COc1ccc(/C=C/C(=O)c2ccc(C)c([N+](=O)[O-])c2)cc1O,35µM*,4%,0%,-1%,79µM*,-25%,11*,7.9µM*,?,?
CN(C)C(=O)c1cn(-c2ccccc2)nc1-c1cc2ccccc2o1,11%,-5%,6%,2%,-1%,-3%,.,.,.,.
CC1CCCN(C(=O)Cn2ncc3c([nH]c4ccccc43)c2=O)C1 (stereo not given),7%,0%,2%,-5%,.,.,.,.,.,.
C=CCOc1cccc(C(=O)/C=C2/C(=O)Nc3ccccc32)c1,?,.,.,.,56µM*,?,8.4*,8.9µM*,?,?
COc1ccc(Cc2c(O)nc(SC)n(C(C)=O)c2=O)cc1,?,?,-9%,-7%,21%,-14%,?,5.6µM*,7%,6%
